Assay results taken from ChEMBL document CHEMBL3988442, “University of Dundee, Small-Polar-MMV Screening Library” (2021).

What follows are compounds tested against T1, Arginase-2, mitochondrial (Homo sapiens) (UniProt P78540) (assay: in vitro enzyme assay to detect the production of urea directly proportional to the activity of Arginase II). Details: 30 µM.
T1 sequence (whole entry): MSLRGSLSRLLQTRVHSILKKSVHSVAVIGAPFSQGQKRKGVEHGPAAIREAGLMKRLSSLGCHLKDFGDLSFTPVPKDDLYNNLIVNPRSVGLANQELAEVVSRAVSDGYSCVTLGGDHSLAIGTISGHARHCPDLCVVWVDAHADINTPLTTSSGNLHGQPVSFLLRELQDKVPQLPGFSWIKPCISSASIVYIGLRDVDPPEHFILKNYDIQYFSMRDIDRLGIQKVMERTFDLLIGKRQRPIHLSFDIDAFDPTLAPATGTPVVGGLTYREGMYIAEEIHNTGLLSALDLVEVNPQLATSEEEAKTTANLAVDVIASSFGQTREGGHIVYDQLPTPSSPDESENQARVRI
Assay type: functional
Design: scale not given: in the data most compounds retested in dose-response had high values

SMILES | Percent Effect [%]
O=C(c1coc(CN2CCN(c3ccccc3F)CC2)n1)N1CCCC1 | 3.78
COc1ccccc1Oc1ncccc1CNC(=O)[C@@H](N)[C@@H](C)O | 3.78
CCn1c(NCc2ccccn2)nc2c(C)nn(C)c2c1=O | -5.95
CN(Cc1ccco1)[C@@H]1CN(Cc2cnn(C)c2)[C@@H]2CCCO[C@H]12 | 2.7
Cc1ccc([C@@H]2CN(S(=O)(=O)c3cc(C)ccc3F)C[C@H]2N(C)C)cc1 | 2.7
Cc1nc(NCC2CC2)nc2c1COCC21CCN(S(=O)(=O)C2CC2)C1 (centres undefined) | 7.03
Cc1cccc(-c2nc(CN3CC(n4nc(C)cc4C)C3)no2)c1 | 5.95
COc1ccc(C(=O)N2C[C@@H](C(=O)O)[C@H](c3ccccc3)C2)c(C)c1 | -7.03
O=C(Cn1ccc2c(Cl)cccc21)N1CCCC1 | 8.11
CC(C)NC(=O)[C@]12COC[C@H]1CN(Cc1cnn(C)c1)C2 | -13.5
OC(CN(Cc1ccccc1)Cc1ccccn1)c1cccs1 (centres undefined) | 11.3
CC(C)CNC(=O)c1cc(Br)c2c(c1)OCCO2 | 3.78
CN1CCC(c2cncc(-c3cccc(Cl)c3)n2)CC1 | 4.87
O=C(NCc1ccccn1)[C@]12COC[C@H]1CN(Cc1ccccc1F)C2 | 4.87
CNC(=O)CCNC(=O)c1cc(Br)c2c(c1)OCCO2 | -10.3
CN(Cc1ccco1)[C@@H]1CN(Cc2nccn2C)[C@@H]2CCCO[C@H]12 | 11.3
CC(=O)NCCNC(=O)c1cc(Br)c2c(c1)OCCO2 | 4.87
COc1cc(C(=O)N(CCC#N)Cc2ccccn2)ccc1C | 2.7
CCN1CCC(NC(=O)c2ccc(F)cc2I)CC1 | -1.62
COc1ccc(C(=O)N(CCC#N)Cc2ccccn2)cc1 | 1.62

SMILES | Percent Effect [%]
CN(C)C(=O)CN1CCC(c2cncc(-c3cccc(Cl)c3)n2)CC1 | -0.54
Cn1cc(CN2C[C@@H]3COC[C@]3(C(=O)NCc3cccs3)C2)cn1 | 4.87
CN1[C@H]2CC[C@@H]1CN(C(=O)CCc1csc(N)n1)CC2 | 3.78
CN(Cc1ccco1)[C@@H]1CN(CC2CCOCC2)C[C@@H]2CCCO[C@@H]21 | 7.03
CNC(=O)[C@H]1C[C@@H]2CN(C(=O)c3ccsc3)C[C@@H]2N1S(C)(=O)=O | 8.11
Cc1nn(CCO)c(C)c1CNC1CCc2c(F)cccc21 (centres undefined) | 5.95
Cc1ccc(C(=O)N(CCC#N)Cc2ccccn2)cc1C | 3.78
OCCN1CCC(c2cncc(-c3cccc(Cl)c3)n2)CC1 | -3.78
O=c1[nH]c2c(c(=O)n1C1CCCCC1)CCC2NCc1ccccc1 (centres undefined) | 9.19
O=c1[nH]c2c(c(=O)n1C1CCCCC1)CCC2Nc1ccc(Cl)cc1 (centres undefined) | -2.7
NC(=O)CN1CCC(c2cncc(-c3cccc(Cl)c3)n2)CC1 | 2.7
CCC(C(=O)NCc1ccncc1)N(c1ccccc1)S(C)(=O)=O (centres undefined) | 5.95
CC(C)CN1CCC(NC(=O)c2ccc(Cl)cc2Cl)CC1 | -7.03
Cc1noc(C)c1CN1C[C@@H](N(C)Cc2ccco2)[C@H]2OCCC[C@H]21 | 7.03
Cc1nnsc1C(=O)N1CCCC(c2nccn2Cc2cscn2)C1 (centres undefined) | -2.7
CN(Cc1ccccn1)C1CC2(CCN(Cc3ccccn3)CC2)C1 | -16.8
CCOC(=O)Cn1cccc(S(=O)(=O)N2CCCC2)c1=O | -11.3
COCC(=O)N1CCC(c2cncc(-c3cccc(F)c3)n2)CC1 | -5.95
COc1ccc(C2SC(C)=Nc3c2c(=O)[nH]n3C2CCCC2)cc1O (centres undefined) | 2.7
